Pf Dd2 inh = inhibitors of Plasmodium falciparum Dd2 growth | AID 1159554 | P. falciparum Dd2 growth, SYBR Green, 72 h; hits give low values | 94,000 compounds, 2.3% hits | activity change, % at 10 µM; in the data active = activity change below about -80%
C diff HTS = blocks growth of Clostridium difficile | Clostridium difficile clinical isolate growth, OD600, 24 h; hits give low values | growth activity, negative = inhibition, % at 16 µg/mL (by protocol) | 86,000 compounds, 0.25% hits;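 active = mean growth activity at or below -80% and every replicate also at or below -80%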;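 also: 0% = DMSO wells and -100% = levofloxacin 16 µg/mL wells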
T cruzi growth = T. cruzi proliferation inhibition | T. cruzi beta-gal in NIH3T3, GalScreen luminescence, 90 h | inhibition, % at 8.34 µM | 77,000 compounds, 5.9% hits;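 active = mean inhibition above about 93%, with at least 55% of replicates each passing it, limit read from the data, passing the limit was not always enough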
Starred values were filed as active, the others as inactive; ! = not active in a repeat. A selection: hits, their analogues and other compounds. The true share with any hit is near 6.8%.

How did COc1ccccc1CNC(=O)C[C@H]1C[C@@H]2c3cc(NC(=O)Nc4ccc(C(F)(F)F)cc4)ccc3O[C@@H]2[C@H](CO)O1 do in these assays?
Pf Dd2 inh: -76; C diff HTS: 17; T cruzi growth: 66

Results for C[C@@H]1CN([C@@H](C)CO)C(=O)Cc2cc(NC(=O)c3ccncc3)ccc2O[C@@H]1CN(C)Cc1ccc(-c2ccccc2)cc1 ?
Pf Dd2 inh: -26; C diff HTS: -14; T cruzi growth: 48

Results for C/C=C/c1ccc([C@H]2[C@@H](CO)N(Cc3ccccn3)[C@H]2CNC(C)=O)cc1 ?
Pf Dd2 inh: -39; C diff HTS: 11; T cruzi growth: 52

How did COc1ccc(S(=O)(=O)N(C)C[C@H]2OCCCC[C@H](C)Oc3ccc(NC(=O)Nc4ccc(C(F)(F)F)cc4)cc3C(=O)N([C@H](C)CO)C[C@@H]2C)cc1 do in these assays?
Pf Dd2 inh: -62; C diff HTS: -2; T cruzi growth: 87

Results for CN1CCN(C(=O)C[C@@H]2C=C[C@H](NC(=O)c3ccc4c(c3)OCO4)[C@@H](CO)O2)CC1 ?
Pf Dd2 inh: -3; C diff HTS: -1; T cruzi growth: -65

How did CO[C@@H]1CN(C)C(=O)c2cc(NC(=O)C3CCCCC3)ccc2OC[C@H](C)N(Cc2cccnc2)C[C@@H]1C do in these assays?
T cruzi growth: 19

What do the screens show for `C[C@@H]1CCCCO[C@@H](CN(C)C(=O)Nc2ccc3c(c2)OCO3)[C@H](C)CN([C@H](C)CO)C(=O)c2cc(NC(=O)Nc3ccccc3)ccc2O1`?
Pf Dd2 inh: -46; C diff HTS: -4; T cruzi growth: 95

What do the screens show for `O=C(C[C@H]1C=C[C@H](NC(=O)Nc2ccc(F)cc2)[C@H](CO)O1)NCCN1CCCC1`?
Pf Dd2 inh: 43; T cruzi growth: -50

What do the screens show for `Cc1ccc(S(=O)(=O)NCC[C@H]2CC[C@H](NC(=O)CC3CC3)[C@H](CO)O2)cc1`?
Pf Dd2 inh: 11; T cruzi growth: -10

Results for C[C@@H]1CN([C@H](C)CO)C(=O)c2cc(NC(=O)Nc3ccccc3)ccc2O[C@@H](C)CCCCO[C@@H]1CN(C)S(=O)(=O)c1ccc(Cl)cc1 ?
Pf Dd2 inh: -86*; T cruzi growth: 38

How did C[C@@H]1CN([C@H](C)CO)C(=O)CCCn2cc(nn2)CO[C@@H]1CN(C)C(=O)Nc1ccc(N2CCN(C)CC2)cc1 do in these assays?
Pf Dd2 inh: -5; C diff HTS: 3; T cruzi growth: 24

Results for C[C@@H]1CN([C@H](C)CO)C(=O)c2cccc(NC(=O)NC3CCCCC3)c2O[C@H]1CN(C)S(=O)(=O)c1cn(C)cn1 ?
Pf Dd2 inh: 4; T cruzi growth: -42

Results for COc1ccc2c3c([nH]c2c1)[C@@H](CO)N(CC1CC1)CC31CN(C(=O)c2ccc(F)cc2)C1 ?
Pf Dd2 inh: -55; C diff HTS: -5

What do the screens show for `N#C[C@H]1[C@H](c2ccc(C#CC3CCCC3)cc2)[C@H](CO)N1S(=O)(=O)c1ccccc1`?
Pf Dd2 inh: -9; C diff HTS: -4; T cruzi growth: 90

How did COc1ccc(C#Cc2ccc3c(c2)O[C@@H](CN(C)S(=O)(=O)c2ccccc2F)[C@H](C)CN([C@@H](C)CO)S3(=O)=O)cc1 do in these assays?
Pf Dd2 inh: -82*; C diff HTS: 0

Results for CO[C@@H]1CN(C)C(=O)c2cc(NC(=O)c3ccc(-c4ccccc4)cc3)ccc2OC[C@@H](C)NC[C@@H]1C ?
Pf Dd2 inh: -97*

Results for CC(C)C#Cc1ccc2c(c1)O[C@H](CN(C)C(=O)Cc1ccccn1)[C@@H](C)CN([C@H](C)CO)S2(=O)=O ?
Pf Dd2 inh: -37; C diff HTS: 6; T cruzi growth: 48

Results for CCN(C[C@H]1N[C@H](CO)[C@@H]1c1ccc(-c2cccc(F)c2)cc1)C(=O)CN(C)C ?
Pf Dd2 inh: -62; C diff HTS: 0; T cruzi growth: 54

How did C[C@H](CO)N1C[C@H](C)[C@H](CN(C)C(=O)Nc2cccc3ccccc23)OCCCC[C@H](C)Oc2ccc(NC(=O)Nc3ccc(C(F)(F)F)cc3)cc2C1=O do in these assays?
Pf Dd2 inh: -29; C diff HTS: -2; T cruzi growth: 10

How did C[C@@H]1CCCCO[C@H](CN(C)Cc2ccncc2)[C@H](C)CN([C@H](C)CO)C(=O)c2cc(NC(=O)C3CCCCC3)ccc2O1 do in these assays?
C diff HTS: 3; T cruzi growth: 22

Results for CCS(=O)(=O)NCC[C@H]1CC[C@H](NS(=O)(=O)c2cccc(Cl)c2)[C@H](CO)O1 ?
Pf Dd2 inh: -6; T cruzi growth: 19

What do the screens show for `Cc1ccc(S(=O)(=O)N(C)C[C@H]2OCc3ccccc3-c3c(n(C)c4ccccc34)C(=O)N([C@H](C)CO)C[C@@H]2C)cc1`?
Pf Dd2 inh: -88*; T cruzi growth: 77

What do the screens show for `C[C@@H]1CCCCO[C@H](CN(C)Cc2ccc(C(=O)Nc3ccccc3N)cc2)[C@@H](C)CN([C@H](C)CO)C(=O)c2cc(NS(=O)(=O)c3ccc(Cl)cc3)ccc2O1`?
Pf Dd2 inh: -82*; C diff HTS: 9; T cruzi growth: 89

How did C[C@H]1CN([C@@H](C)CO)C(=O)c2cc(NS(C)(=O)=O)ccc2O[C@H]1CN(C)Cc1ccc(C(F)(F)F)cc1 do in these assays?
Pf Dd2 inh: -29; C diff HTS: -3; T cruzi growth: 55

Results for Cc1noc(C)c1S(=O)(=O)N(C)C[C@@H]1OCCCC[C@@H](C)Oc2ccc(NC(=O)C3CCCCC3)cc2C(=O)N([C@H](C)CO)C[C@H]1C ?
Pf Dd2 inh: -61; C diff HTS: 8; T cruzi growth: 5

What do the screens show for `CC(C)NC(=O)Nc1ccc2c(c1)C(=O)N([C@@H](C)CO)C[C@H](C)[C@@H](CN(C)C(=O)Nc1ccc(F)cc1)OCCCC[C@@H](C)O2`?
Pf Dd2 inh: -24; C diff HTS: 3; T cruzi growth: 13

How did O=C(C[C@@H]1CC[C@H](NC(=O)Nc2ccccc2F)[C@@H](CO)O1)NCc1ccc(Cl)cc1 do in these assays?
Pf Dd2 inh: 0; C diff HTS: 2; T cruzi growth: 22

How did CCC(=O)N1CCC2(CC1)CN(Cc1cccc(Cl)c1)[C@H](CO)c1c2c2ccc(OC)cc2n1C do in these assays?
Pf Dd2 inh: -89*; C diff HTS: 6

Results for C[C@@H]1CN([C@H](C)CO)C(=O)c2cc(C#Cc3cccnc3)cnc2O[C@@H]1CN(C)S(=O)(=O)c1ccccc1F ?
Pf Dd2 inh: -5; C diff HTS: -2; T cruzi growth: 43

How did Cc1ccc(S(=O)(=O)N(C)C[C@@H]2Oc3c(NC(=O)c4nc5ccccc5s4)cccc3C(=O)N([C@@H](C)CO)C[C@H]2C)cc1 do in these assays?
Pf Dd2 inh: -85*; C diff HTS: 0; T cruzi growth: 68

What do the screens show for `CC(C)NC(=O)N1[C@@H](CO)[C@@H](c2ccccc2)C12CN(Cc1ccc(F)cc1)C2`?
Pf Dd2 inh: -84*; C diff HTS: 4

Results for CCCC(=O)Nc1ccc2c(c1)C(=O)N(C)C[C@@H](OC)[C@H](C)CN(Cc1cc(F)ccc1F)[C@H](C)CO2 ?
Pf Dd2 inh: -64; T cruzi growth: 69

How did C[C@@H]1CN([C@H](C)CO)C(=O)c2cc(/C=C/c3ccccc3)cnc2O[C@@H]1CN(C)C(=O)Nc1ccccc1F do in these assays?
Pf Dd2 inh: -34; C diff HTS: -2; T cruzi growth: 85

Bioassay records deposited in PubChem by Broad Institute.
